Reference: publication PMC6925144, “A prospective compound screening contest identified broader inhibitors for Sirtuin 1” (Scientific Reports, 2019)
The full ranking holds about 3,200 compounds; the median of “TSA(without NAD+) / Primary screening (TSA) / delta Tm (K)” is about -0.07, and the highest 2% start at about 0.37. The sample as a whole holds a higher share of the highest values than the screen did.

Molecular target: NAD-dependent deacetylase Sirtuin 1 (human, UniProt Q96EB6)
Assay: primary screen, delta tm
Parameters: single well (n = 1)
Details: 10 µM
Protocol: A total of 3,192 compounds extracted from the proposed lists were first screened by thermal shift assay (TSA), which determined a melting temperature shift (ΔTm) of Sirtuin 1 upon the addition of a test compound at a concentration of 10 µM (n = 1) with primary hit criteria of ΔTm > 0.45 K or ΔTm < −1.5 K. Primary hits (48 compounds) were retested in the same assay at three concentrations (5, 10, 20 µM, n = 4) for hit confirmation and for dose-dependency check. Secondary hits (41 compounds) were checked their selectivity for Sirtuin 1 based on counterscreening on unrelated protein targets (bovine carbonic anhydrase (CA) and recombinant SH2 domain of hABL1 kinase (ABL1)) at three different concentrations (5, 10, 20 µM, n = 4), which yielded 38 hit compounds, hereafter referred to as TSA hits. The TSA screening above was conducted in the absence of NAD+.

NAD-dependent deacetylase Sirtuin 1, sequence (Q96EB6 2-747 limits assumed): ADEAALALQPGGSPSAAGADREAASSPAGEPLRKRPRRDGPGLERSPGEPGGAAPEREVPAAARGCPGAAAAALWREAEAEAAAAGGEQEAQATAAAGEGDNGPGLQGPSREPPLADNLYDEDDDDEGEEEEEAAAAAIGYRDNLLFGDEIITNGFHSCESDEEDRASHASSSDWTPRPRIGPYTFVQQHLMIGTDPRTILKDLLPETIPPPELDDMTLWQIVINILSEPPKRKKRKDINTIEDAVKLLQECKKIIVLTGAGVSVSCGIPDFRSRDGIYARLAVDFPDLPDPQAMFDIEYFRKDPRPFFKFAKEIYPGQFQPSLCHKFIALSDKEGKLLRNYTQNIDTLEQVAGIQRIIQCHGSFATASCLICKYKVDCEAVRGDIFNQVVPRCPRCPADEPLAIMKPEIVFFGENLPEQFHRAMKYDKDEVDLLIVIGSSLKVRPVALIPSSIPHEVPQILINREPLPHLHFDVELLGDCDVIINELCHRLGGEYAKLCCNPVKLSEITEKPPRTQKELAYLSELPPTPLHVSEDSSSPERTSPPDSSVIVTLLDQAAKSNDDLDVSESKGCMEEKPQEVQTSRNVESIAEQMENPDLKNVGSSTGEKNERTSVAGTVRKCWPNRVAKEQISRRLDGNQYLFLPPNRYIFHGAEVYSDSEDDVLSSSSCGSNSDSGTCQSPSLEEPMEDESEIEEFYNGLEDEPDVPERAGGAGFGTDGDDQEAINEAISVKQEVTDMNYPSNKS

Structure (SMILES) | TSA(without NAD+) / Primary screening (TSA) / delta Tm (K)
CC(=O)Nc1ccc(NC(=O)c2ccccc2SCC(=O)NC23CC4CC(CC(C4)C2)C3)cc1 | -0.21
Cc1sc2ncnc(N3CCC(C(=O)Nc4sc5c(c4C(N)=O)CCCC5)CC3)c2c1C | 0.16
N#Cc1ccccc1Sc1ccccc1C(=O)Nc1ccc(-c2cn3cccnc3n2)cc1 | -0.14
COc1ccc(C(=O)C2=C(O)C(=O)N(CCCN3CCOCC3)C2c2ccc(OC)cc2)cc1 (centres unmarked) | -0.13
CCc1c(C)c(C#N)c2nc3ccccc3n2c1Cl | -0.08
CC(=O)N1N=C(c2ccccc2)CC1c1ccc(Br)cc1 (centres unmarked) | -0.02
O=C(NN/C=C1/C(=O)N(c2cccc(C(F)(F)F)c2)C(=O)c2ccccc21)c1cccc(S(=O)(=O)Nc2ccccc2Cl)c1 | 1.45
CC(C)Oc1ccc(C(=O)C2=C(O)C(=O)N(CCCN3CCOCC3)C2c2ccncc2)cc1 (centres unmarked) | -0.07
O=C(NO)c1cccc(C(F)(F)F)c1 | -0.13
Cc1nc(-c2ccccn2)[nH]c(=O)c1CC(=O)NCc1cccc(Oc2ccccc2)c1 | 0.09
CN(c1cccc(Cl)c1)S(=O)(=O)c1cccc(C(=O)Nc2cc(C(N)=O)cc(C(N)=O)c2)c1 | 0.15
NC(=O)c1cccc(CN2CCCC2c2ccsc2)c1 (centres unmarked) | -0.08
Cc1cc(F)ccc1N1CCCC(Nc2ccc3nnnn3n2)C1 (centres unmarked) | 0.63
O=c1onc(-c2cnccn2)n1Cc1nc2cc([N+](=O)[O-])ccc2o1 | -0.12
Cc1ccccc1N1C(=O)c2ccc(C(=O)OCC(N)=O)cc2C1=O | -0.08
COC(=O)c1cc(-c2csc(NC(=O)c3cccc(NC(=O)c4cnoc4C)c3)n2)c[nH]1 | 0.46
Cc1ccc(N(C)S(=O)(=O)c2cccc(C(=O)Nc3sccc3C(N)=O)c2)cc1 | 0.17
Cc1ccc(N(C)S(=O)(=O)c2cccc(C(=O)NNC(=O)CC34CC5CC(CC(C5)C3)C4)c2)cc1 | 0.45
COc1ccccc1NC(=O)COc1ccc(C(=O)OCC(=O)NC23CC4CC(CC(C4)C2)C3)cc1OC | 0.08
COc1ccc(CN2C(=O)/C(=C/NNC(=O)CC34CC5CC(CC(C5)C3)C4)c3ccccc3C2=O)cc1 | 0.09

Structure (SMILES) | TSA(without NAD+) / Primary screening (TSA) / delta Tm (K)
Cc1sc2nc(CSc3ccccc3)nc(N3CCCC(C(N)=O)C3)c2c1C (centres unmarked) | -0.12
O=C1NC(=S)NC(=O)C1=NNc1c(F)cccc1F | -0.08
O=C1/C(=C/c2ccccc2)Oc2cc(O)ccc21 | 0.08
O=C1/C(=C\c2cc(Br)cc(Br)c2O)CC/C1=C\c1cc(Br)cc(Br)c1O | 0.55
Cc1ccc(C(C)(C)C)cc1S(=O)(=O)Nc1cccc(C(=O)NNC(=O)c2cccc(S(=O)(=O)Nc3cccc(C(F)(F)F)c3)c2)c1 | 1.22
CCOc1cc(N2CCOCC2)c(OCC)cc1NC(=O)C1=COCCO1 | -0.15
c1ccc(-c2[nH]c3ccccc3c2-c2ccccc2)cc1 | 0.45
CCNC(=O)c1cccc(NC(=O)C2CCN(S(=O)(=O)c3cc(C(C)(C)C)ccc3C)CC2)c1 | 0.17
COc1ccc(N(C)S(=O)(=O)c2cccc(C(=O)Nc3ccc(Cl)cc3)c2)cc1 | 0.36
Cc1sc2nc(-c3cccs3)nc(N3CCC(C(N)=O)CC3)c2c1C | 0.58
CCSCCOC(=O)c1ccc2[nH]c(C(F)F)nc2c1 | -0.04
CN(c1ccccc1)S(=O)(=O)c1cccc(NC(=O)CCc2c[nH]c3ccccc23)c1 | 0.38
COc1ccc(C(N)=O)cc1NC(=O)c1nc2nc(C)cc(C)n2n1 | -0.15
NCC(N)C1CCC1 (centres unmarked) | -0.31
Cc1nc(N2CCC(C(N)=O)CC2)c2c3c(sc2n1)CCCC3 | 0.56
CCCOC(=O)c1ccc(NC(=O)c2cccc(S(=O)(=O)N(C)c3ccc(OC)cc3)c2)cc1 | 0.35
COc1ccccc1NC(=O)c1ccc(NC(=O)COC(=O)C23CC4CC(CC(C4)C2)C3)cc1 | 0.42
CSc1cccc(NC(=O)c2cccc(S(=O)(=O)N(C)c3ccc(C)cc3)c2)c1 | 0.35
CC(OC(=O)c1cccc(S(=O)(=O)NCc2ccccc2)c1)C(=O)NC12CC3CC(CC(C3)C1)C2 (centres unmarked) | -0.03
Cc1ccc(-c2nn(-c3ccccc3)cc2C(=O)NCc2nnc3ccccn23)cc1 | -0.03

Structure (SMILES) | TSA(without NAD+) / Primary screening (TSA) / delta Tm (K)
Cc1ccc(C23CC4CC(CC(C(=O)OCC(=O)Nc5ccc(S(N)(=O)=O)cc5)(C4)C2)C3)cc1 | 0.32
CC1(C)CC1N (centres unmarked) | -0.22
NC(=O)C1CCCN(c2ncnc3sc4c(c23)CCCC4)C1 (centres unmarked) | -0.18
Cc1ccc(N(C)S(=O)(=O)c2cccc(C(=O)N(C)Cc3ccccc3Cl)c2)cc1 | -0.24
Cc1ccc2nc(-c3ccc(NC(=O)C(C)Cl)cc3)sc2c1 (centres unmarked) | 0.22
COc1ccc(NC(C)c2ccc(S(C)=O)cc2)cn1 (centres unmarked) | -0.18
CC1CN(S(=O)(=O)c2cccc(C(=O)OCC(=O)COC(=O)c3cccc(S(=O)(=O)N4CC(C)OC(C)C4)c3)c2)CC(C)O1 (centres unmarked) | -0.11
CC(=O)Nc1ccc(NC(=O)c2cccc(C(N)=O)c2)cc1C | -0.07
Cc1nn(CC(=O)N2CCC(N3CCCC3C(N)=O)CC2)cc1-c1ccccc1 (centres unmarked) | -0.22
CCCNC(=O)Nc1ccc(OC)cc1 | -0.12
CCOc1ccc(Oc2ccc(NC(=O)CNC(=O)CC34CC5CC(CC(C5)C3)C4)cc2)cc1 | 0.38
CS(=O)(=O)c1cccc(C(=O)N(Cc2ccccc2)c2ccccc2)c1 | -0.13
CC(C)OC(=O)CC(Nc1ccc2nnnn2n1)c1ccccc1 (centres unmarked) | -0.07
NC(=O)COC(=O)c1ccc(OCC(=O)Nc2cccc(C(F)(F)F)c2)cc1 | -0.02
Cc1nc(N2CCC(NC(N)=O)CC2)c2c3c(sc2n1)CCCC3 | -0.03
COc1ccc(N(C)S(=O)(=O)c2cccc(C(=O)Nc3ccc4ccccc4c3)c2)cc1 | 0.82
CN(c1ccccc1)S(=O)(=O)c1cccc(C(=O)NCCc2c[nH]c3ccccc23)c1 | 0.16
CS(=O)(=O)c1ccc(NC(=O)c2ccccc2SCC(=O)NC23CC4CC(CC(C4)C2)C3)cc1 | -0.03
CCOC(=O)c1ccc(S(=O)(=O)N2CCC(C(=O)OCC(=O)NCC34CC5CC(CC(C5)C3)C4)CC2)cc1 | -0.13
